From PubChem BioAssay (EPA / NIEHS)
Results filed as inconclusive are left out. The source made the active and inactive calls. The calls were made as follows, unless noted: active = hit-call score of the fitted dose curve at least 0.9, where 1 is the maximum; inactive = score below 0.9.

Tests used:
[1] = ATG_PXRE_CIS: Attagene CIS-FACTORIAL HepG2 Assay for human Pregnane X Receptor Element (PXRE) (AID 2282957); details: HepG2 Attagene CIS-FACTORIAL PXRE reporter, mRNA; actives raise or lower the signal
In short: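 HepG2 cells transiently transfected with cis-regulated multiple reporter transcription units; endogenous factor activity measured as reporter mRNA 24 h after dosing. RT-PCR, fluorescent primer extension, HpaI digestion, capillary electrophoresis; bidirectional fit versus DMSO baseline.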

[2] = ATG_RORE_CIS: Attagene CIS-FACTORIAL HepG2 Assay for human RAR-related Orphan Receptor Element (RORE) (AID 2282959); details: HepG2 Attagene cis-factorial RORE reporter, mRNA; actives raise or lower the signal
In short: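 A 24-hour exposure of transfected HepG2 hepatoma cells precedes RNA isolation and reporter RT-PCR. Labeled products are digested with HpaI and resolved by capillary electrophoresis, with gain or loss of signal scored relative to DMSO.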

[3] = ATG_Sox_CIS: Attagene CIS-FACTORIAL HepG2 Assay for human SRY-box transcription factor (SOX) (AID 2282960); details: HepG2 Attagene cis-factorial SOX reporter, mRNA; actives raise or lower the signal
In short: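 HepG2, cis reporter units, 24 h exposure. Reporter mRNA: RT-PCR → FAM labelling → HpaI → CE fluorescence. Bidirectional fit vs DMSO.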

[4] = ATG_SREBP_CIS: Attagene CIS-FACTORIAL HepG2 Assay for human Sterol Regulatory Element Binding (SREBP) (AID 2282962); details: HepG2 Attagene cis-factorial SREBP reporter, mRNA; actives raise or lower the signal
In short: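 mRNA induction of transfected cis-promoter reporters in HepG2 cells, 24 h post-dose. Detection: RT-PCR with 6-FAM-labelled products, HpaI digest, capillary electrophoresis. DMSO served as negative control and baseline.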

[5] = molecular target: Signal transducer and activator of transcription 3 (Homo sapiens) (UniProt P40763); assay: ATG_STAT3_CIS: Attagene CIS-FACTORIAL HepG2 Assay for human Signal Transducer and Activator of Transcription 3 (STAT3) (AID 2282963); details: HepG2, Attagene cis-factorial STAT3 reporter transcription; actives raise or lower the signal
In short: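 HepG2 cells transiently transfected with cis-element-driven multiple reporter transcription units; after 24 h chemical exposure, reporter mRNA measured by RT-PCR, 6-FAM primer-extension labelling, HpaI digestion and capillary electrophoresis. Bidirectional fitting versus DMSO baseline.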

[6] = ATG_TA_CIS: Attagene CIS-FACTORIAL HepG2 Assay for human TA Basal Promoter (AID 2282964); details: HepG2 Attagene CIS-factorial TA basal promoter reporter; actives raise or lower the signal
In short: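 Background internal-marker endpoint from a 52-component HepG2 cis-reporter panel. Cells treated 24 h; reporter transcripts quantified via RT-PCR and CE fluorescence against DMSO baseline.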

[7] = ATG_TCF_b_cat_CIS: Attagene CIS-FACTORIAL HepG2 Assay for human T-Cell-Factor with beta-catenin (TCF/b-cat) (AID 2282965); details: HepG2 TCF/beta-catenin cis-reporter transcription, actives raise or lower the signal
In short: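 HepG2 cells transiently transfected with multiple cis-promoter-regulated reporter transcription units, so endogenous transcription factor activity is measured. Reporter mRNA read 24 hours after dosing by RT-PCR, fluorescent labelling and capillary electrophoresis; bidirectional fitting against DMSO.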

[8] = ATG_TAL_CIS: Attagene CIS-FACTORIAL HepG2 Assay for human TAL Basal Promoter (AID 2282966); details: HepG2 Attagene cis-factorial TAL promoter reporter; actives raise or lower the signal;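 also: background control endpoint measuring basal TAL promoter reporter mRNA not a specific factor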
In short: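 HepG2 cells were transiently transfected with promoter-driven multiplexed reporter units and dosed for 24 h. Reporter mRNA was measured by RT-PCR with capillary electrophoresis fluorescence; bidirectional fits used DMSO as baseline, serving as a background control.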

[9] = ATG_TGFb_CIS: Attagene CIS-FACTORIAL HepG2 Assay for human Transforming Growth Factor (TGF) (AID 2282967); details: HepG2 Attagene CIS TGFb reporter, mRNA transcription; actives raise or lower the signal
In short: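 Liver HepG2 line, cis-factorial reporter panel, 24 h dosing. Quantitation: RT-PCR products labeled with 6-FAM, cut with HpaI, resolved by capillary electrophoresis; DMSO-referenced bidirectional analysis.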

[10] = ATG_VDRE_CIS: Attagene CIS-FACTORIAL HepG2 Assay for human Vitamin D Receptor Element (VDRE) (AID 2282968); details: HepG2 VDRE cis-reporter transcription, actives raise or lower the signal
In short: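 HepG2 cells transiently transfected with cis-element reporter units, dosed 24 h; reporter mRNA measured by RT-PCR, 6-FAM labeling, HpaI digestion and capillary electrophoresis. Activity fitted bidirectionally against DMSO baseline.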

[11] = molecular target: Nuclear receptor subfamily 1 group I member 3 (Homo sapiens) (UniProt Q14994); assay: ATG_CAR_TRANS: Attagene TRANS-FACTORIAL HepG2 Assay for human Constitutive Androstane Receptor (CAR) (AID 2282969; active = hit-call score of the fitted dose curve at least 0.9, where 1 is the maximum;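 also: activators raise reporter mRNA above DMSO so AC50 marks induction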); details: HepG2 Attagene TRANS-FACTORIAL CAR reporter
In short: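 HepG2 cells transiently transfected with multiplexed GAL4-UAS reporter units expressing chimeric NR-Gal4 proteins; compound exposure 24 h. Reporter mRNA measured by RT-PCR, 6-FAM labelling, HpaI digestion and capillary electrophoresis; gain-of-signal fitted against DMSO baseline.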

[12] = molecular target: Estrogen receptor (Homo sapiens) (UniProt P03372); assay: ATG_ERa_TRANS: Attagene TRANS-FACTORIAL HepG2 Assay for human Estrogen Receptor alpha (ERa) (AID 2282970; active = hit-call score of the fitted dose curve at least 0.9, where 1 is the maximum); details: HepG2 Attagene TRANS ERa GAL4 reporter, mRNA
In short: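 HepG2 cells transiently transfected with multiplexed GAL4-UAS reporter units; ERa activity read via exogenous chimeric NR-Gal4 protein. After 24 hour compound exposure, reporter mRNA measured by RT-PCR with 6-FAM labelling and capillary electrophoresis; gain-of-signal fitted relative to DMSO.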

[13] = molecular target: X-box-binding protein 1 (Homo sapiens) (UniProt P17861); assay: ATG_Xbp1_CIS: Attagene CIS-FACTORIAL HepG2 Assay for human X-box Binding Protein 1 (XBP1) (AID 2282972); details: HepG2 XBP1 cis-element reporter, Attagene multiplex; actives raise or lower the signal
In short: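 Fluorescence-labelled cDNA fragments from reporter transcripts, separated by capillary electrophoresis, give the signal. Source: HepG2 cells transfected with promoter-driven reporter units, harvested 24 h post-dose. DMSO served as reference for bidirectional curve fitting.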

[14] = ATG_M_19_TRANS: Attagene TRANS-FACTORIAL HepG2 Assay for M19 Transcription Factor (Internal Marker) (AID 2282974; active = hit-call score of the fitted dose curve at least 0.9, where 1 is the maximum); details: HepG2 Attagene TRANS-FACTORIAL M19 internal marker reporter
In short: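 Transfected HepG2 (GAL4-UAS MRTUs), 24 h compound, TriZol RNA, DNase-treated RT, reporter PCR, FAM label, HpaI digest, CE fluorescence; gain vs DMSO.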

[15] = ATG_GAL4_TRANS: Attagene TRANS-FACTORIAL HepG2 Assay for GAL4 (Internal Marker) (AID 2282976; active = hit-call score of the fitted dose curve at least 0.9, where 1 is the maximum); details: HepG2 Attagene TRANS GAL4 internal marker reporter
In short: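 HepG2 cells transiently transfected with multiplexed GAL4-UAS reporter constructs were dosed for 24 h. Reporter mRNA was measured by RT-PCR, 6-FAM primer extension, HpaI digestion and capillary electrophoresis, and gain of signal was fitted relative to DMSO.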

[16] = ATG_PPRE_CIS: Attagene CIS-FACTORIAL HepG2 Assay for human Peroxisome Proliferator-activated Response Element (PPRE) (AID 2282958); details: HepG2 PPRE cis-element reporter, Attagene transcription factor profiling; actives raise or lower the signal
In short: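 PPRE activity in HepG2: transient cis-reporter transfection, 24 h compound incubation, reporter mRNA by RT-PCR and CE fluorescence; gain/loss fitted against DMSO.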

[17] = molecular target: Transcription factor Sp1 (Homo sapiens) (UniProt P08047); assay: ATG_Sp1_CIS: Attagene CIS-FACTORIAL HepG2 Assay for human Specificity Protein 1 (Sp1) (AID 2282961); details: HepG2 Sp1 cis-reporter transcription, actives raise or lower the signal
In short: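 Liver-derived HepG2 cells, cis-element reporter library, 24 h treatment; RNA isolated, cDNA amplified with reporter-specific primers, FAM-labeled fragments sized on capillary analyzer. DMSO baseline, bidirectional curve fit.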

[18] = molecular target: Steroid hormone receptor ERR1 (Homo sapiens) (UniProt P11474); assay: ATG_ERRa_TRANS: Attagene TRANS-FACTORIAL HepG2 Assay for human Estrogen-Related Receptor alpha (ERRa) (AID 2282971; active = hit-call score of the fitted dose curve at least 0.9, where 1 is the maximum); details: HepG2 Attagene TRANS reporter, ERRa transactivation
In short: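 HepG2 cells transiently transfected with multiplexed GAL4-UAS reporter units reading chimeric ERRa-Gal4 activity; 24 h compound exposure. Reporter mRNA measured by RT-PCR, 6-FAM labelling, HpaI digest and capillary electrophoresis; gain of signal fitted versus DMSO baseline.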

[19] = molecular target: Estrogen-related receptor gamma (Homo sapiens) (UniProt P62508); assay: ATG_ERRg_TRANS: Attagene TRANS-FACTORIAL HepG2 Assay for human Estrogen-Related Receptor gamma (ERRg) (AID 2282977; active = hit-call score of the fitted dose curve at least 0.9, where 1 is the maximum;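 also: hits increase reporter signal over DMSO so potencies reflect activators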); details: HepG2 Attagene TRANS reporter, ERRg transactivation
In short: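 Transient HepG2 transfectants, 24 h compound exposure, GAL4-UAS reporter mRNA by RT-PCR/6-FAM labelling/capillary electrophoresis; positive direction vs DMSO.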

Measured: AC50

Chain of Transcription factor Sp1 (Homo sapiens) (P08047 whole entry, looked up, the tested form may be a part): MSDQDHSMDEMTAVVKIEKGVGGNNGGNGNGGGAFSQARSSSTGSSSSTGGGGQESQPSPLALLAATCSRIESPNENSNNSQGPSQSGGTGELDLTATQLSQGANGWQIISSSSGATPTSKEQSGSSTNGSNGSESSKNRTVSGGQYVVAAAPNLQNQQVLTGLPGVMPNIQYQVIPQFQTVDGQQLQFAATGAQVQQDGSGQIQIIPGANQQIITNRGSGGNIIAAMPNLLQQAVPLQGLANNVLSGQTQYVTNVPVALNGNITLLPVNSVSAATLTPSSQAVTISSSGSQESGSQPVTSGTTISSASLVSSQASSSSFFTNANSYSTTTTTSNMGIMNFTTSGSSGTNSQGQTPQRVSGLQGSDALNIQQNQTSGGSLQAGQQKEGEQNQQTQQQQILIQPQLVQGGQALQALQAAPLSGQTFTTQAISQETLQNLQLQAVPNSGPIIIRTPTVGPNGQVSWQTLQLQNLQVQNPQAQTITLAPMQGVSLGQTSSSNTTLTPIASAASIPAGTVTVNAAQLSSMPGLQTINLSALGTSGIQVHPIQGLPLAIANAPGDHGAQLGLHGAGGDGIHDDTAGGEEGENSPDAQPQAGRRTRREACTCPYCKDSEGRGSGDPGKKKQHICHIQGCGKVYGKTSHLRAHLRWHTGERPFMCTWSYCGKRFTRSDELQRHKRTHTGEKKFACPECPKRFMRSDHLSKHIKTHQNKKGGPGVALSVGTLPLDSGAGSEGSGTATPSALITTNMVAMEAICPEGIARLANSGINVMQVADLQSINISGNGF
Chain of X-box-binding protein 1 (Homo sapiens) (P17861 whole entry, looked up, the tested form may be a part): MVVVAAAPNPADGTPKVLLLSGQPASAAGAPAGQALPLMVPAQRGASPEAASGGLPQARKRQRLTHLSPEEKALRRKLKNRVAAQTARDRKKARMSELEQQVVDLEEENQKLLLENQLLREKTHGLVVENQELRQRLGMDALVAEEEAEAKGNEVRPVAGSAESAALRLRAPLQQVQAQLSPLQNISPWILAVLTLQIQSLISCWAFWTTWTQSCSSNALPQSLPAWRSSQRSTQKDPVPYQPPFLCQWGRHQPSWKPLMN
Chain of Signal transducer and activator of transcription 3 (Homo sapiens) (P40763 whole entry, looked up): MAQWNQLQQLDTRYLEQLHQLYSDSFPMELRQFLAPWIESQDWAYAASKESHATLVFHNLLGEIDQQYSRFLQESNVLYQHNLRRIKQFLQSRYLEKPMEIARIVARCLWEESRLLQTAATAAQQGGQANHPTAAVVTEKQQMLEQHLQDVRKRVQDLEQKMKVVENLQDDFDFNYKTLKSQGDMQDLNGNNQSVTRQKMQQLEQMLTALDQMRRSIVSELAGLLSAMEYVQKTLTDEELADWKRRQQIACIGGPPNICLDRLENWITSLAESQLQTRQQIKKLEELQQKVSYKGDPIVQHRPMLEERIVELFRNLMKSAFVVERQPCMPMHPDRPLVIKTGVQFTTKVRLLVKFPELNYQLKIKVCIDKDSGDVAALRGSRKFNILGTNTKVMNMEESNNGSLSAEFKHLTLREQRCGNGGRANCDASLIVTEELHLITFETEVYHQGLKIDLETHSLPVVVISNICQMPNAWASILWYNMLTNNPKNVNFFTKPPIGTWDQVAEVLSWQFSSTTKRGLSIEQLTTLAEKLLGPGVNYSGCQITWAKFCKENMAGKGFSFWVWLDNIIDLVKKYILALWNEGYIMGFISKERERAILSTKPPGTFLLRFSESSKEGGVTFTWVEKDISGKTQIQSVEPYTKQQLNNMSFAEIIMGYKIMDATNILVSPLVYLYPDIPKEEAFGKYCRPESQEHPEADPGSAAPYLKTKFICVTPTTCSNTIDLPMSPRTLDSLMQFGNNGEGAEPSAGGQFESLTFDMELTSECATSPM
Chain of Estrogen receptor (Homo sapiens) (P03372 whole entry, looked up, the tested form may be a part): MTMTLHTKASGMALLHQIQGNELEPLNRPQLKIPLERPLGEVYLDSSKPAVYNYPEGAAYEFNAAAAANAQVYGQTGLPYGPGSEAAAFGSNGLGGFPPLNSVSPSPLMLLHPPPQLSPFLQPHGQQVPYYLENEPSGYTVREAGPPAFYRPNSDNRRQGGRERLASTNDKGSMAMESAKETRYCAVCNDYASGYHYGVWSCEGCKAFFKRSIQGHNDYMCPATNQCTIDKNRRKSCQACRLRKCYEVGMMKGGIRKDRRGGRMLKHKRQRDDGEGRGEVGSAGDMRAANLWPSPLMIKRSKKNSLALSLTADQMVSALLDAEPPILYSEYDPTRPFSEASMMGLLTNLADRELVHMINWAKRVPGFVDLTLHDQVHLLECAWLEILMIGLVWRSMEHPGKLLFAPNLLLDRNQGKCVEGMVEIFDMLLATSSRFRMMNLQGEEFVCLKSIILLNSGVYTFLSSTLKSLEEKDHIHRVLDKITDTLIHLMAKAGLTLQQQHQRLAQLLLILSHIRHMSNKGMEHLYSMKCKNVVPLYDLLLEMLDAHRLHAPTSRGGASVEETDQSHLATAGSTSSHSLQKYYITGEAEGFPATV
Chain of Estrogen-related receptor gamma (Homo sapiens) (P62508 whole entry, looked up, the tested form may be a part): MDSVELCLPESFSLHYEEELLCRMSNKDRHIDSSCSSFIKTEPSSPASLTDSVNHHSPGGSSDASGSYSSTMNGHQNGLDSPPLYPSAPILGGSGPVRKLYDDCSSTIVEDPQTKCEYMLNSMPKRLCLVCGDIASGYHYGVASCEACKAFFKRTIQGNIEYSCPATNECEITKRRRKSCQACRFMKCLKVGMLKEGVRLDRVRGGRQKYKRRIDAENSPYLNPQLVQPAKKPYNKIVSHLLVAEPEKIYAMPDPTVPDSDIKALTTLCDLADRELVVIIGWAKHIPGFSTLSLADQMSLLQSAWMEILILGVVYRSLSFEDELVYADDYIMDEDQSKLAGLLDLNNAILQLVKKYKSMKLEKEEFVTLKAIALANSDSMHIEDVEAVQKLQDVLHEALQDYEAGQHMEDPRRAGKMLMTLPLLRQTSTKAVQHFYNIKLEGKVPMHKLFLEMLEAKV
Chain of Steroid hormone receptor ERR1 (Homo sapiens) (P11474 whole entry, looked up, the tested form may be a part): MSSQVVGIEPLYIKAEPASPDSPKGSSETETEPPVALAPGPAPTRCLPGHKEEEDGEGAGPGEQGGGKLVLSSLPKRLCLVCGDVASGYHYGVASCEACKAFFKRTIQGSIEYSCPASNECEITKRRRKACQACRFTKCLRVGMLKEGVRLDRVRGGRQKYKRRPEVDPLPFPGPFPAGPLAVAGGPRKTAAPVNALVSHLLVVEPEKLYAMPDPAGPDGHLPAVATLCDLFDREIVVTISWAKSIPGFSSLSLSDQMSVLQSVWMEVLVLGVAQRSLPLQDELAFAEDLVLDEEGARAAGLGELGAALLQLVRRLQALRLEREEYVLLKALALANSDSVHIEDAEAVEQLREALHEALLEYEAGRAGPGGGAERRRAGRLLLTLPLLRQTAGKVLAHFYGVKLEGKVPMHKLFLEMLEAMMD
Chain of Nuclear receptor subfamily 1 group I member 3 (Homo sapiens) (Q14994 whole entry, looked up, the tested form may be a part): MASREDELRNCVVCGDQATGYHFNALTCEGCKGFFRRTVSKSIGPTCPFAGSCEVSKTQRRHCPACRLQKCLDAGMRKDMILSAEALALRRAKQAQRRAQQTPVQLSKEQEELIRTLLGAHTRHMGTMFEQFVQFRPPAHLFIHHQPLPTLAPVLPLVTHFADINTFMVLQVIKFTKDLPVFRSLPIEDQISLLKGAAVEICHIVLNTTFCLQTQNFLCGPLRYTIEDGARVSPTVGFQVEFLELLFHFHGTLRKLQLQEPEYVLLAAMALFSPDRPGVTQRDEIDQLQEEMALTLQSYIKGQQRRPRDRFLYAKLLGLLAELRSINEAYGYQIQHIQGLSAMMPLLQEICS

CC(C)=CCC/C(C)=C\C#N
active: [1] 28.1 µM
not listed: [16] | [17] | [18] | [19]
inactive: all other assays above

CC(=O)CC(N)=O
active: [1] 0.0836 µM
not listed: [6] | [11] | [12] | [18] | [19]
inactive: all other assays above

O=C(O)CCCCCCCCCC(=O)O
active: [12] 22.7 µM
not listed: [2] | [7] | [11] | [14]
inactive: all other assays above

CCCCCCCC(C)=O
not listed: [5] | [7] | [11] | [12] | [18] | [19]
inactive: all other assays above

O=C(C(Cl)Cl)N1CCOC12CCCCC2
active: [6] 12 µM
not listed: [2] | [11] | [12] | [15] | [18] | [19]
inactive: all other assays above
